A selection: hits, their analogues and other compounds. The true share with any hit is near 0.24%.
Eya2 inh = inhibitors of human Eya2 phosphatase activity | O00167 | recombinant Eya2, OMFP fluorescence dephosphorylation (OMFP is methylfluorescein phosphate) | Potency, µM (series often up to 76.9 µM), inactives show at the top dose activity, negative = inhibition, actives largely listed as inhibitors | 330,000 compounds, 0.006% hits; further: potency means the concentration at half of the fitted maximal effect; on the % scale 0 is the no-effect control and ±100 the full control effect
Target sequence (O00167 whole entry, looked up): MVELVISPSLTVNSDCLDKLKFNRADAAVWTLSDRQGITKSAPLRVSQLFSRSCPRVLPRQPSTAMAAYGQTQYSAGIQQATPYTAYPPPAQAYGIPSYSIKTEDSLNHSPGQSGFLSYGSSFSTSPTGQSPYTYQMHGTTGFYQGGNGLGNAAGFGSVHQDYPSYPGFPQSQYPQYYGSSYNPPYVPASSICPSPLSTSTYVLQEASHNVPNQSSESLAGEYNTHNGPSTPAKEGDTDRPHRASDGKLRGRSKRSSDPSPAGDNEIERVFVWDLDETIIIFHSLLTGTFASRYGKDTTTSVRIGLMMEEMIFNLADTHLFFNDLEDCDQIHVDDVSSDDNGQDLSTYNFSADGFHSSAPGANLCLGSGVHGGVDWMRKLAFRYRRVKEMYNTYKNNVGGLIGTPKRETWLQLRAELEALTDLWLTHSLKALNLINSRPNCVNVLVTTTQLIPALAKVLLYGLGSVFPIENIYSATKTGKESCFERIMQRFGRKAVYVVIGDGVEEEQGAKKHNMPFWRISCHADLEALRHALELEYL
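Eya2 (0.2 uM) preincubated 10 min at ambient with compound, then OMFP substrate added at 50 uM; 10 min reaction in 50 mM HEPES pH 7.5, 50 mM NaCl, 5 uM MgCl2, 0.05% BSA, 1 mM DTT. Fluorescence read at Ex 485/Em 525 nm.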
TCR activator = T cell receptor activation | Potency, µM (top dose mostly 9.22 µM), inactives show at the highest dose activation of IL-2 secretion, hits mostly activators | 330,000 tested, under 10 active | primary human leukocytes, anti-CD3, IL-2 HTRF, 48 h; further: % of control where 0% means no effect
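Primary human leukocytes were stimulated with a-CD3 beads plus compounds for 48 hr without co-stimulation; secreted IL-2 was quantified by HTRF using a-IL-2-K (europium cryptate) and a-IL-2-d2, excited at 320nm with acceptor emission read at 665nm.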
TSHR antagonist = blocks TSH signaling through the human TSH receptor | activity change, negative = inhibition, % at 11.5 µM | TSHR-expressing cells, TSH-stimulated cAMP HTRF, 2 h; active compounds read low | 330,000 compounds, 0.2% hits | P16473;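 active means activity change below a set negative limit, meaning inhibition stronger than a set level, cut at about -70% in these data; inconclusive means activity change between two set negative limits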; further: on the % scale 0 is the no-effect control and ±100 the full control effect
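TSHR-expressing cells, 200/well, pre-treated with compound, then stimulated with EC80 TSH (4nM final) for 2 hours at 37 deg C. cAMP measured by competitive HTRF: anti-cAMP cryptate antibody in lysis buffer plus cAMP-d2, read after 30 minutes at room temperature.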
a7 integrin act = activators of alpha7 integrin expression for muscular dystrophy; alpha7betagal myoblasts, beta-gal FDG fluorescence, 48 h; Potency, µM (doses to about 38.3 µM), without a hit: at the highest dose activation, hits mostly activators; 350,000 compounds, 0.064% hits;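 further: potency means the concentration at half of the fitted maximal effect; 100% = response of the positive control SU9516; nearly all actives have a fitted effect of over 60% in size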
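Alpha7betagal+/- myoblasts (passage 13) were plated 16-24 hr, then exposed to compounds (1:260 dilution of DMSO stock) for 48 hours at 37C. After MPER lysis, β-galactosidase reporter activity was read as FDG fluorescence (ex 480/em 540) after 30 minutes.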
The depositor's hits bear a star; ? = inconclusive; · = no result given; [ ] = remark or other dose. Unless noted, the call rests on the fitted dose curve; in most records, active means well fitted curve in the direction sought with a large enough effect; inconclusive means small, poorly fitted or top-dose-only effect, or another doubt; inactive means no such curve, though single readings can be large; an effect the other way counts as inactive or inconclusive.

SMILES	Eya2 inh	TCR activator	TSHR antagonist	a7 integrin act
CN1CCN(c2ccc([N+](=O)[O-])c3no[n+]([O-])c23)CC1	?	0%	-97*	-78%
Nc1ccc(-c2ccccc2)cc1	·	1%	·	-10%
Cc1nc2c(=O)n(C)c(=O)nc-2n(C)n1	35µM*	-9%[46.1 µM]	31	-50%
COc1ccccc1OC(=O)Oc1ccccc1OC	·	1%	·	-38%
Cc1nn(C(C)(C)C)c(C)c1/C=N/OC(=O)Nc1ccc(Cl)c(Cl)c1	-4%	-2%	-14	2.8µM*
O=[N+]([O-])c1ccc(N(CCO)CCO)c2c1no[n+]2[O-]	·	·	·	-63%
C=C(C)[C@H]1Cc2c(ccc3c2O[C@@H]2COc4cc(OC)c(OC)cc4[C@@H]2C3=O)O1	-2%	·	-24	·
Cc1ccc(NC(=O)c2snnc2C)cc1Cl	-5%	2%	-10	-15%
Nc1ccc(C2(c3ccc(N)cc3)c3ccccc3-c3ccccc32)cc1	5%	-8%[46.1 µM]	-102*	-18%
C[C@H](CO)N1C[C@H](C)[C@H](CN(C)S(=O)(=O)c2ccc(Cl)cc2)OCc2ccccc2-c2c(n(C)c3ccccc23)C1=O	·	·	·	-61%
CC1(C)C[C@H]2C=C(C=O)[C@]3(C=O)C[C@]3(C)[C@H]2C1	-8%	-9%	-87*	-49%
NC(CP(=O)(O)O)C(=O)O (stereo not drawn)	-2%	·	-2	·
